# High-throughput results deposited in PubChem BioAssay by National Center for Advancing Translational Sciences (NCATS).
# NPR1 antag – antagonists of human natriuretic peptide receptor Npr1; Potency, µM (top dose mostly 46.3 µM), usual class: inhibitors; AID 1347048; HEK293 hNpr1 GloSensor cGMP, ANP-stimulated luminescence; 1.6% of 76,000 active; P16066; calls by dose curve; note: nearly all actives have a fitted effect of over 60% in size
# Target sequence (P16066 whole entry, looked up): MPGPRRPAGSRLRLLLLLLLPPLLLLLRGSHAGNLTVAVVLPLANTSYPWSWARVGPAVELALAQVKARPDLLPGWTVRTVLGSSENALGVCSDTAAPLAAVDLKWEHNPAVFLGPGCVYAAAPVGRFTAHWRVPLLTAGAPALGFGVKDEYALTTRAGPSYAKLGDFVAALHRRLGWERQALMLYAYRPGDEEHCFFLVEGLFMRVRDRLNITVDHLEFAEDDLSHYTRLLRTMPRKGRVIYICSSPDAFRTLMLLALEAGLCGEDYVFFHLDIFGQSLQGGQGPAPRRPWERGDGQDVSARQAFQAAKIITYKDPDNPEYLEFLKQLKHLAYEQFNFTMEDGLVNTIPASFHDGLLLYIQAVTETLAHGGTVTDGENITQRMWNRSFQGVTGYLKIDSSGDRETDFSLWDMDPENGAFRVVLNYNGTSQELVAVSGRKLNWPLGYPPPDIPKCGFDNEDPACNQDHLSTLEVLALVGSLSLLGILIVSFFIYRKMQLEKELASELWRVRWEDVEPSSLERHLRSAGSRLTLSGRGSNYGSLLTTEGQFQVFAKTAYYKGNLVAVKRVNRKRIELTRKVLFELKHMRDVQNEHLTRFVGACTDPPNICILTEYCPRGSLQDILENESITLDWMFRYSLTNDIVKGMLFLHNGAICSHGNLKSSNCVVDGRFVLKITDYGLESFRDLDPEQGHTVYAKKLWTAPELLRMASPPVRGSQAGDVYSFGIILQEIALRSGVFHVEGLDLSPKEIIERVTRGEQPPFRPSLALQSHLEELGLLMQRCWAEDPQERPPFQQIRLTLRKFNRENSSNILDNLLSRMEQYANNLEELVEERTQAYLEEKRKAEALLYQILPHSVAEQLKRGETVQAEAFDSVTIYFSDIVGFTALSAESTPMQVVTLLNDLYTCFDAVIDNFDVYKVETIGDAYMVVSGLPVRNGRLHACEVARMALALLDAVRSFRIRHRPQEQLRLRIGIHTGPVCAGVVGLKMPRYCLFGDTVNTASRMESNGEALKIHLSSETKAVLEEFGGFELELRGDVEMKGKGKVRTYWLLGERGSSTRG
#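 HEK293 cells stably expressing human Npr1 and cGMP GloSensor pGS-40F, loaded 2 h with 2% GloSensor reagent, given compound 30 min at room temperature. Luminescence read before and 20 min after 0.1 nM hNppA.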
# HEK cytotox – kills HEK 293 cells | HEK 293 viability, ATP luminescence (CellTiter-Glo), 48-72 h | Potency, µM (highest dose often 115 µM), most hits filed as inhibitors | 6.6% of 94,000 active | AID 1345083; note: nearly all actives have a fitted effect of over 60% in size
#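 Read-out: CellTiter-Glo ATP luminescence. Cells: HEK 293, 250 cells/well. Exposure: 48 or 72 hr, 37 degree Celsius.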
# NIH3T3 tox – NIH 3T3 cell cytotoxicity | NIH 3T3 viability, CellTiter-Glo ATP luminescence, 48-72 h | Potency, µM (highest dose often 96.7 µM), actives largely listed as inhibitors | 4.3% of 94,000 active; note: nearly all actives have a fitted effect of over 55% in size
#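 Viability of NIH 3T3 cells after 48 or 72 hr compound treatment at 37 °C was assessed by CellTiter-Glo, with luminescence imaged following a 10 min room-temperature step.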
# HEK293 viab – counter-screen for SNCA expression inhibitors: cell viability | 0.12% of 150,000 active | Potency, µM (highest dose often 57.1 µM), hits mostly cytotoxic | HEK-293-SNCA-luc viability, GF-AFC fluorescence, 24 h; note: nearly all actives have a fitted effect of over 30% in size
#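 HEK-293-SNCA-luc cells (1500/well) plated 24 h, then exposed 24 h to a dilution series; GF-AFC added 30 min at 37C, fluorescence 405/540 nm; normalised to medium-only and DMSO wells, Hill fit.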
# SNCA expr inhib – inhibitors of alpha-synuclein (SNCA) gene expression | HEK-293 SNCA-luciferase knock-in, luminescence, 24 h | Potency, µM (top dose mostly 57.2 µM), most hits filed as inhibitors | 0.17% of 140,000 active | AID 1671194; note: nearly all actives have a fitted effect of over 45% in size
# Luciferase inh – blocks purified firefly luciferase enzyme activity | P08659 | Potency, µM (series often up to 115 µM), hits mostly inhibitors | AID 1347043 | 2.5% of 76,000 active | purified P. pyralis luciferase, luminescence, biochemical; note: nearly all actives have a fitted effect of over 65% in size
#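 Inhibitors were tested against purified firefly luciferase in a biochemical, low-substrate format (both substrates at 10uM) and luminescence measured with a CCD imager.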
# A number is an active result; – = inactive; ? = inconclusive; · = no result shown; [ ] = another dose, or the depositor's remark. The list is not random: actives were taken first. Their share in the collection is about 7.2%. Unless noted, calls come from the whole dose curve; as a rule, active = well fitted curve in the direction sought with a large enough effect; inconclusive = small, poorly fitted or top-dose-only effect, or another doubt; inactive = no such curve, though single readings can be large; an effect the other way counts as inactive or inconclusive.
SMILES,NPR1 antag,HEK cytotox,NIH3T3 tox,HEK293 viab,SNCA expr inhib,Luciferase inh
CS(=O)(=O)N1CCC(C2CCN(CC3CC3)C2)CC1 (stereo unspecified),–,–,–,–,–,–
COc1ccccc1CNC[C@H]1Cn2cc(-c3ccc(C)cc3)nc2CO1,–,100µM,100µM,–,–,?
COc1ccc(-c2cc3nc4c(c(=O)n3[nH]2)CN(C(=O)Cc2ccccc2)CC4)cc1,–,–,–,–,–,?
Cc1cc(=O)n(CC(=O)Nc2ccccc2C)c(-c2ccc(Cl)cc2)n1,–,?,35.5µM,–,–,–
CNC(=O)N1CCC(C2CCN(C(=O)c3cnccc3C)C2)CC1 (stereo unspecified),–,–,–,–[12.5 µM],–,–
O=c1cc(-c2cccnc2)oc2c(NCCc3ccccn3)nccc12,–,?,35µM,–,–,?
CC(C)NC(=O)N1CC2ON=C(C(=O)N(C)C)C2C1 (stereo unspecified),·,–,–,–,–,·
CC[C@H]1CN(S(=O)(=O)c2ccccc2)CC[C@H]1CC(=O)O,–,?,–,–,–,–
COC(=O)N1CCC2(CC1)CCN(Cc1cccs1)c1ccccc1O2,–,?,?,–,?,–
COc1ccc(CN2CCC3(CC2)CC(c2cccc(C(F)(F)F)c2)=NO3)cc1,–,50µM,?,–,–,–
Cc1ccc(SC2CCN(C(=O)c3cn(CCc4ccccc4)nn3)CC2)cc1,–,89.1µM,?,–,–,–
CN1c2cccnc2CN(C2CCCCC2)CC[C@H]1CO,–,–,–,–,–,–
COCCN1CC2(CCCN(c3cc(C)c4ccccc4n3)C2)CCC1=O (stereo unspecified),–,–,–,–,–,–
COc1ccc(-c2ccccc2)cc1N1C(=O)[C@@H]2C[C@H]1CN2C(=O)C(C)(C)N,–,–,–,–,–,–
COc1ccccc1CNC(=O)c1cc(-c2ccccc2F)nc2c1cnn2C,·,?,25.1µM,·,·,·
O=C(Nc1ccc(Cl)cc1)Nc1cccc(-c2cccc(N3CCCC3)n2)c1,·,·,·,–,·,·
Cn1ncc2c(C(=O)NCc3ccc(F)c(F)c3)cc(-c3cccc(F)c3)nc21,·,39.8µM,?,·,·,·
O=C1Cc2c(-c3ccc4c(c3)OCO4)n[nH]c2CN1CC1CCOCC1,–,–,10µM,–,?,–
CN(Cc1cccc(OCC(O)CN2CCOCC2)c1)Cc1ccc2nonc2c1 (stereo unspecified),–,?,–,–,–,–
COc1ccc(CN2CCOc3nc(-c4ccc(C(=O)N(C)C)cc4)ncc3C2=O)cc1,–,?,–,–,–,?
O=C(NC1CCCN(c2ccc3nnc(-c4ccccc4)n3n2)C1)c1ccccc1 (stereo unspecified),·,35.5µM,28.2µM,·,·,·
Cc1ccc(CNC(=O)N2CC[C@@H]3C(=O)NCCCCCCN(Cc4ccncc4)[C@@H]3C2)cc1,–,–,–,–,–,–
COc1cc2c(cc1O)C1(Cc3ccc4c(c3C1O)OCO4)[N+](C)([O-])CC2 (stereo unspecified),·,·,·,–,·,·
Cc1cccc(CC(=O)N2CCC[C@H](n3c(=O)n(Cc4ccccc4)c4cccnc43)C2)c1,?,39.8µM,?,–,–,–
Cn1ncc2c(C(=O)NCc3cccc(F)c3)cc(-c3ccccc3)nc21,·,?,?,–,–,·
SMILES,NPR1 antag,HEK cytotox,NIH3T3 tox,HEK293 viab,SNCA expr inhib,Luciferase inh
O=C(c1ccccc1Cl)N1CCCC(C(=O)N2CCC(c3nc4ccncc4[nH]3)CC2)C1 (stereo unspecified),·,–,–,–,–,·
O=C1Cc2c(-c3ccc(N4CCOCC4)cc3)n[nH]c2CN1CCc1ccncc1,–,–,79µM,–,–,?
COc1ccc(Nc2cnc3ccc(-c4ccccc4)nn23)cc1OC,–,63.1µM,?,–,?,–
COc1cc(NC(=S)N[C@H]2CO[C@H]3[C@@H]2OC[C@H]3OC(=O)Nc2ccccc2)cc(OC)c1,–,–,–,–,–,–
Cc1ccc(-c2ccc3nnc(CNC(=O)c4cccc(C#N)c4)n3n2)cc1,–,?,?,–,–,–
Cc1nnc(-c2cc(-c3cccc(F)c3)ccn2)n1CCN1CCOCC1,–,?,22.4µM,–,–,–
Cc1oc2ccn(Cc3ccccc3F)c(=O)c2c1C(=O)NCc1cc(F)cc(F)c1,–,35µM,?,–,–,–
Oc1cccc(-c2cc(C3=CCOCC3)c3cncn3c2)c1,–,?,100µM,–,–,–
CN1CCN(c2ccc(-c3cc4c(ccn4C)c(C(=O)NCc4cccnc4)n3)cc2)CC1,–,28µM,?,–,–,?
Cc1ccc(-c2noc(CCCC(=O)N3CCC(c4nc(C(=O)N5CCCC5)c(C)o4)CC3)n2)cc1,·,35.5µM,?,–,?,·
c1ccc(-c2ccccc2Nc2cnc3ccc(N4CCOCC4)nn23)cc1,–,89.1µM,?,?,–,–
O=C(Nc1ccc(F)cc1)[C@@H]1C[C@@H](c2ccc(F)cc2)N([S+](=O)([O-])c2cccnc2)C1,–,?,?,–,–,–
CCCN(CC1CC1)C(=O)c1ccc2c(c1)C(O)CCCCCN2CCOC (stereo unspecified),–,79.4µM,?,–,–,–
O=C(NC1CCCN(c2cc(-c3ccc(Cl)cc3)[nH]n2)C1)c1ccc2c(c1)OCO2 (stereo unspecified),–,45µM,?,–,–,?
O=C(NC1CC1)C1CCCN(Cc2cccc(-c3cccs3)c2)C1 (stereo unspecified),·,40µM,?,–,–,·
CC1=C[C@@H](CNS(C)(=O)=O)[C@H](C(C)C)C[C@H]1Cc1nnc(-c2ccccc2F)o1,–,?,?,–,–,–
COCCN1CCC(CN(Cc2ccncc2)C(=O)c2csc(C)n2)CC1,–,–,–,–,–,–
COCCOCC(=O)N1CCC[C@H](n2c(=O)n(Cc3ccccc3)c3cccnc32)C1,·,?,?,–,–,·
CCN1C(=O)c2ccccc2Sc2ccc(NC(=O)Cc3ccc(OC)c(OC)c3)cc21,·,·,·,–,–,·
CS(=O)(=O)N1CCCC1Cc1noc(-c2ccccc2)n1 (stereo unspecified),·,–,–,–,–,·
CCOc1ccccc1NC(=O)CC1CCCN(c2cnn(CC3CC3)c(=O)c2)C1 (stereo unspecified),–,?,35.5µM,–,–,–
CCCCNC(=O)c1cccc2c1CCN2C(=O)c1ccc(F)cc1,–,?,–,–,–,–
C=CCNC(=O)c1cnn2ncccc12,–,–,–,–,–,50µM
COCCCn1c(C)cnc1C1CCN(C(=O)C2(c3ccc(OC)cc3)CC2)C1 (stereo unspecified),–,–,–,–,–,–
COc1cncc(Nc2cnc3ccc(-c4ccccc4OC)nn23)c1,?,?,?,–,–,–
